# Laboratory results as given in the OligoGym collection.
# Target: SCAF4
# Assay: pooled miR-30 sensor sort-seq; sequence = guide strand
# Conditions: shRNA
# Further: reference of the scale not given here.
row,Sequence,sensor-assay potency score (higher = more potent)
1,TTAGTGATGAGAATCATCTTGG,0.534
2,TTGTCTGAAACAGCTGAGCCAC,-1.31
3,TTGTTCTACTTCCATTTCCTGC,-0.925
4,TTTCTTGAGATCGAGATCGGGG,-0.563
5,TTGAGTTGTCTGAAACAGCTGA,0.384
6,TACTATTTGAACTACATGCTTA,0.0032
7,TTACACTTTTTGATGAACTTTT,-0.768

# Target: SCAPER
# Assay: as above
# Conditions: shRNA
row,Sequence,sensor-assay potency score (higher = more potent)
1,TTAACAATTCTTCTACACGGGC,-0.521
2,ATAATCTGCAAGGACATCGTTC,-0.342
3,TAAACATTGATTGCATTGCAGA,-1.19
4,TTCATCTGGAACATAAACCGTC,0.155
5,TTCTTTATCACTGTCATCCTTT,0.0905
6,TTGATCTAGCAATTCTTCCTTC,0.245
7,TTTTCTTCCATCATCCTGCGTC,0.186
8,TTGAGTGTAATTCTCCTTGGGA,0.0508
9,TTGAGCATCTGTCTTCTCTAGC,-0.0428
10,TTATTTTACAGTCCACTGCAGT,-0.733
11,TTACATTCGACCACACTCTGAT,0.939

# Target: SCG3
# Assay: as above
# Conditions: shRNA
row,Sequence,sensor-assay potency score (higher = more potent)
1,TTGTCATGTTTCTTCAACCATT,-1.02
2,TAGTTTAGAAACAATCTTGTCA,0.211
3,TAGTAGAGTCATAATCATCGAT,0.0703
4,TTTCAAGGTAGGAAACACCTTC,0.087
5,TTCTTCATGACTCTTCTCTGAT,0.0122
6,TTAATTTTTGTAAAACCTCTGC,-0.0676
7,TTTATGATCCAATCCACTCTTA,-0.0664
8,TATTGTTCCATATTTCACCATC,-0.949
9,TTCTTATAGATTGTCTTTCTTT,-0.774
10,TAATCTTGTCTTCTTCTGCTTC,-0.063
11,TAGTTGATGAAGACCATCTGGA,0.192

# Target: SCGB1D4
# Assay: as above
# Conditions: shRNA
row,Sequence,sensor-assay potency score (higher = more potent)
1,TTTCAATGAGAGTCGTTTCTTA,0.178
2,TTCAATGAGAGTCGTTTCTTAA,-0.987
3,TTAAAAGATATCTGATCGGTGC,0.0419
4,AAGTTTGGCAACTTGGAGGTTT,-0.0937
5,TGATCTCAGAAGCAACAGCTGG,-1.12
6,TTTTTAGTGAAGATCAGGGTGT,0.0112
7,TATCTGATCGGTGCAGTGCTTC,-0.707
8,AAAGATATCTGATCGGTGCAGT,0.161
9,TCTTAAAAGATATCTGATCGGT,-0.48
10,TTCACTTCCAACTTGGCTGCAA,1.11
11,AATAAGAAGACTGTGATCTCAG,0.355
